In test [1] the test system is DLD1. The experiment in a line: cell viability (CellTiter-Glo) relative to plate median (fraction of plate median); higher = more viable cells. The settings on record: 5 µM; treatment time 24 h; reporter: 7TFP. The procedure, abridged:
(§1)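 Library compounds were added at a final concentration of 5 µM for 24 h to colorectal cancer cells stably transduced with a lentiviral TCF/Wnt firefly luciferase reporter. Reported values are firefly luciferase or CellTiterGlo luminescence, normalised per well to the plate median. Each value averages two independent replicates.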
(ATP-based viability assays read luminescence as a measure of living cells.)

Another test concerns HCT116. Described as above. The note with it: 5 µM; treatment time 24 h; reporter: TCF4/Wnt. An outline of the steps: as §1
For test [2], the system named is SW480. Described as above. The note with it: 5 µM; treatment time 24 h; reporter: 7TFP. The procedure, abridged: as §1
For test [3], the system named is DLD1. Description: TCF/Wnt firefly luciferase reporter signal relative to plate median (fraction of plate median); higher = higher Wnt reporter signal. The note with it: 5 µM; treatment time 24 h; reporter: 7TFP. An outline of the steps:
as §1
For orientation: Reporter assays use an easily measured gene product as a stand-in for the process of interest.

The subject of test [4] is SW480. Described as above. The note with it: 5 µM; treatment time 24 h; reporter: 7TFP. An outline of the steps: as §1

± gives the standard deviation of the averaged measurements.

These results are taken from the supplement of paper PMC6522484.

As for `COc1ccc2c(c1)OCC(Cc1ccc(OC)c(O)c1)C2=O` (stereo not given), the cell viability in the test with DLD1 [1] was 0.937 ± 0.0099; in the test with HCT116, 0.847 ± 0.043; in the test on SW480 [2], 1.09 ± 0.035. In addition, the “TCF/Wnt firefly luciferase reporter signal” value is 0.707 ± 0.13 in the test with DLD1 [3] and 0.883 ± 0.047 in the test with SW480 [4].
On to `CNS(=O)(=O)Cc1ccc2[nH]cc(CCN(C)C)c2c1`, for which the values for the cell viability with DLD1 [1], in the test with HCT116 and with SW480 [2] were 1.08 ± 0.099, 1.07 ± 0.05 and 0.9885 ± 0.0078, respectively. In addition, the “TCF/Wnt firefly luciferase reporter signal” value was 1.07 ± 0.099 in the test with DLD1 [3] and 1.07 ± 0.028 in the test with SW480 [4].
For `O=c1c(O)c(-c2ccc(O)cc2O)oc2cc(O)cc(O)c12`, in that order: 1.11 ± 0.11, 1.155 ± 0.0071, 1.15, 1.11 ± 0.099 and 1.11 ± 0.15.
For `COC(=O)C1=CO[C@@H](O[C@@H]2O[C@H](CO)[C@@H](O)[C@H](O)[C@H]2O)[C@@H]2[C@@H](C)[C@@H](O)C[C@H]12`, in that order: 1.045 ± 0.0071, 1.02 ± 0.047, 1.06 ± 0.035, 1.01 ± 0.016 and 1.09 ± 0.064.
For `N=C1C=CC(=C(c2ccc(N)cc2)c2ccc(N)cc2)C=C1`, in that order: 0.908 ± 0.046, 0.873 ± 0.0028, 0.829 ± 0.053, 0.923 ± 0.057 and 0.819 ± 0.14.
For the compound `CC(Oc1ccccc1)C(=O)N[C@@H]1C(=O)N2[C@@H]1SC(C)(C)[C@@H]2C(=O)O` (stereo not given in full), the cell viability with DLD1 [1] amounted to 0.97 ± 0.032; with HCT116, 0.928 ± 0.022; in the test on SW480 [2], 0.9865 ± 0.00071. Besides, the “TCF/Wnt firefly luciferase reporter signal” value with DLD1 [3] was determined as 1.07 ± 0.071; in the test on SW480 [4] it was 1.065 ± 0.0071.
For `O=C(O)c1cc(/N=N/c2ccc(S(=O)(=O)Nc3ccccn3)cc2)ccc1O`, in that order: 0.992 ± 0.0042, 1 ± 0.078, 1.04 ± 0.057, 0.899 ± 0.083 and 0.837 ± 0.02.
The like results for `CCCn1c(=O)c2[nH]c(C3CCCC3)nc2n(CCC)c1=O` were, in that order, 0.998 ± 0.059, 1.03 ± 0.047, 1.02 ± 0.037, 1.04 ± 0.16 and 0.968 ± 0.073.
The like results for `CC(C)CC(NC(=O)OCC1c2ccccc2-c2ccccc21)C(=O)O` (stereo in doubt) were, in that order, 1.06 ± 0.057, 0.996 ± 0.035, 1.01 ± 0.021, 0.979 ± 0.027 and 1.02 ± 0.029.
`O=C(c1c[nH]c2ccccc12)C(O)CO` (stereo not given) [1-(3-Indolyl)-2,3-dihydroxypropan-1-one]: the cell viability in the test with DLD1 [1] is 0.989 ± 0.072; in the test with HCT116, 1.02 ± 0.06; with SW480 [2] it was 0.966 ± 0.046. Also, the “TCF/Wnt firefly luciferase reporter signal” value in the test with DLD1 [3] worked out at 1.12 ± 0.028; with SW480 [4], 1 ± 0.079.
The like results for `O=C(Cc1ccccc1)NO` were, in that order, 1.03 ± 0.028, 0.878 ± 0.13, 1 ± 0.027, 0.789 ± 0.064 and 0.869 ± 0.014.
For `CCNC(=O)CC[C@H](N)C(=O)O`, in that order: 1.01 ± 0.021, 1.03 ± 0.06, 0.998 ± 0.018, 1.13 ± 0.11 and 1.05 ± 0.014.
The like results for `CN(C)CCOC(c1ccccc1)c1ccccc1` were, in that order, 1.04 ± 0.028, 1.06 ± 0.092, 0.955 ± 0.013, 1.2 and 1.19 ± 0.085.
Regarding `COC(=O)CCCOc1ccc(Cl)cc1Cl`, the cell viability with DLD1 [1] was found to be 0.984 ± 0.093; in the test on HCT116, 1.02 ± 0.11; in the test with SW480 [2], 0.965 ± 0.05. Besides, the entries for the “TCF/Wnt firefly luciferase reporter signal” value in the test on DLD1 [3] and with SW480 [4] were 1.1 ± 0.099 and 0.9 ± 0.23, respectively.
For `NC(=O)NO`, in that order: 1.06 ± 0.09, 1.05 ± 0.042, 1.09 ± 0.028, 1.03 ± 0.11 and 1.03 ± 0.12.
